Source: PubChem BioAssay (The Scripps Research Institute Molecular Screening Center)
Most compounds without a hit are left out; they make up all but 4.1% or so of the library.
hcDAF-12 act: activators of H. contortus DAF-12 nuclear receptor | actives 1.4% (n = 370,000) | HEK293 hcDAF-12 lit1-tk-luc reporter, luminescence; 0% DMSO, 100% Δ7-dafachronic acid | activation, % at 6.8 µM;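 active means activation above the mean of all tested compounds plus 3 SD, cut at about 5.5% in these data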;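 further: 100% = response to 3 µM Δ7-dafachronic acid high control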
ssDAF12 agonist: activators of S. stercoralis DAF-12 nuclear receptor; HEK293 ssDAF-12/GRIP1 lit1-tk-luc reporter, luminescence; % of 3 µM dafachronic acid response; activation, % at 6.8 µM; actives 1% (n = 370,000); AID 652126;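 active means activation above the mean over all tested compounds plus 3 SD, cut at about 0.9% in these data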;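 further: 0% = DMSO-only wells and 100% = 3 µM delta7-dafachronic acid wells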
hgDAF12 agonist: activates the H. glycines DAF-12 receptor ligand-binding domain | HEK293 GAL4-hgDAF12 UAS-luciferase reporter, agonist luminescence; normalized to butyrate control | AID 687014 | activation, % at 6.8 µM | actives 1.8% (n = 370,000);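 active means activation above a cutoff set at the mean of all screened compounds plus 3 SD, cut at about 10% in these data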;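 further: 0% = DMSO wells and 100% = sodium butyrate wells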
DAX1 inh-1: blocks DAX1 repression of SF-1 activated StAR promoter; HEK293T StAR-luciferase reporter, SF-1/DAX-1 repression relief; inhibition, % at 6.8 µM; actives 1.1% (n = 370,000); AID 652010;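 active means inhibition above the mean over all tested compounds plus 3 SD, cut at about 3.6% in these data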;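 further: 0% = DAX-1 cells with DMSO and 100% = cells lacking DAX-1 with DMSO; higher inhibition means more luminescence from relief of DAX-1 repression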
DAX1 inh-2: inhibits human nuclear receptor DAX1. AID 504766. actives 0.99% (n = 340,000). P51843. HEK293 Gal4-DAX1 luciferase reporter, luminescence. inhibition, % at 6.75 µM;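 active means inhibition above the mean over all tested compounds plus 3 SD, cut at about 4.2% in these data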;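 further: 0% = DAX1-transfected cells with DMSO and 100% = empty-vector control cells with DMSO; inhibition shows as a rise in luminescence from relieved DAX1 repression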
Target sequence (P51843 207-470 limits assumed): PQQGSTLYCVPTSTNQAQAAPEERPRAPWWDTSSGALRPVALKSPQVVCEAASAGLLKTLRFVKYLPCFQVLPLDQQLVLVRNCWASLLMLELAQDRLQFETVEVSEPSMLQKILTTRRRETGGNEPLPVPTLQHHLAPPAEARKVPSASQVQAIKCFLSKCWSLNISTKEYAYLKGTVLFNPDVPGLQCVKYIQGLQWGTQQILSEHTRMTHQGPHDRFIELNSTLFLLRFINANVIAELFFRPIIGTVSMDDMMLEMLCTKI
LXRb hcDAF ctr: LXR-beta agonism as hcDAF-12 counter-screen | shares compounds with hcDAF-12 act | HEK293 Gal4-LXR tk-luc reporter, luminescence, 24 h; normalized: DMSO 0%, positive control 100% | activation, % at 6.8 µM | 3,400 tested, under 10 active;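 active means mean percent activation of the reporter above a cutoff set as the average over tested compounds plus their standard deviation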
hcDAF12 conf: confirmation of H. contortus DAF-12 agonists | shares compounds with hcDAF-12 act | HEK293 hcDAF-12 lit1-tk-luc reporter, luminescence; % of Δ7-dafachronic acid response | activation, % at 6.8 µM | actives 61% (n = 3,400) | AID 743032;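 active means mean activation across triplicate tests above the threshold derived from the earlier primary screen, cut at about 5.5% in these data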;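 further: 0% = DMSO only wells and 100% = 3 µM Δ7-dafachronic acid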
* = called active by the depositor; . = no result shown.

SMILES	hcDAF-12 act	ssDAF12 agonist	hgDAF12 agonist	DAX1 inh-1	DAX1 inh-2	LXRb hcDAF ctr	hcDAF12 conf
CC(C)c1ccc2c(c1)[C@H]1OCC[C@H]1[C@@H](c1cccs1)N2	13.8*	0.8	10.4	-2.7	-1.9	0.4	3.7
Cc1ccc(S(=O)(=O)Nc2cc(C)cc(CCNC=O)c2C)cc1	-1.1	0.0	-1.2	-0.6	0.2	.	.
COc1ccc(-n2nnnc2SCc2nc3ccccc3s2)cc1	8.1*	1.1*	9.4	1.2	1.4	1.0	11.2*
O=[N+]([O-])c1cccc(/C=C/c2ccc3cccc(O)c3n2)c1	-1.5	-1.3	3.4	0.1	1.2	.	.
Fc1ccc(F)c(C2=NNC(=Nc3ccccc3F)SC2)c1	8.6*	2.7*	12.5*	3.1	2.9	1.0	8.1*
Clc1ccc(OCCCCN2CCc3ccccc3C2)cc1	10.3*	0.2	8.2	0.3	-1.3	-0.4	3.2
O=C1c2ccccc2-c2nnc(-c3ccccc3)cc21	7.6*	1.8*	7.7	2.9	0.8	1.1	6.0*
O=[N+]([O-])c1ccc(Oc2ccc(S(=O)(=O)N3CCOCC3)cc2)cc1	-1.4	-1.4	-3.9	-1.1	-1.9	.	.
COc1ccc(OC)c(CN2C(=O)CCCCC2(C)c2nnnn2C2CCCC2)c1 (stereo unspecified)	-2.4	-1.7	-0.1	0.1	.	.	.
O=C(NC(=S)Nc1nc2ccccc2s1)c1cccs1	13.1*	0.8	8.7	2.4	5.1*	1.2	16.6*
O=C(Nc1ccccc1)Nc1ccc(F)cc1F	0.1	-1.5	3.3	0.6	-0.2	.	.
O=S(=O)(c1cccs1)N1CCCc2nc(-c3ccccc3)ccc21	0.3	-0.7	0.9	0.8	.	.	.
CC(C)CN1CN2CCc3ccccc3C2CS1(=O)=O (stereo unspecified)	-1.7	-1.0	-0.3	-0.8	.	.	.
Cc1ccc(Nc2ncc3c(n2)CC(C)CC3=O)c(C)c1 (stereo unspecified)	7.1*	0.1	10.1	2.0	4.1	1.2	5.1
c1ccc(SCc2nc(-c3cccnc3)no2)cc1	7.3*	0.5	8.4	0.3	2.4	1.6	5.8*
N/C(=N\OC(=O)c1ccc(Cl)cc1Cl)c1ccccc1	7.3*	0.1	10.3	2.5	2.3	2.1	25.1*
CC(C(=O)Nc1ccccc1C#N)N1C(=O)NC2(CCCCCC2)C1=O (stereo unspecified)	1.8	-0.6	0.7	1.5	0.4	.	.
CCOC(=O)N1CCN(C(=O)C[C@H]2C[C@@]3(C(=O)OC)C(=C[C@H](COCc4ccccc4)O[C@@H]3C)N(Cc3ccco3)C2=O)CC1	3.9	-1.2	-2.5	-0.2	.	.	.
Cc1ccc(Nc2nnc(SC/C(O)=C(\C#N)c3nc4ccccc4[nH]3)s2)c(C)c1	9.4*	0.5	1.4	-0.1	1.1	-0.2	5.5
O=[N+]([O-])c1ccc(-c2ccc(S(=O)(=O)N3CCOCC3)cc2)cc1	6.6*	-0.9	2.0	-0.1	4.5*	-0.1	1.0
COc1ccc(Cl)cc1C(=O)NCC(c1ccco1)N(C)C (stereo unspecified)	7.3*	-0.2	2.2	0.7	0.5	-0.3	3.6
CCCCNC(=O)C[C@@H]1C[C@@]2(C(=O)OCC)CCC=C2N(Cc2ccc(Cl)cc2Cl)C1=O	-2.3	-1.2	-1.2	-0.3	.	.	.
Cc1ccc(-c2nnc(-c3cccc4ccccc34)o2)cc1	7.6*	1.2*	7.3	0.6	-0.6	1.9	20.7*
Cc1ccc(NC(=O)c2ccc(OC(=O)COc3cccc(Cl)c3)cc2)cc1	7.6*	0.1	11.7*	3.9*	0.8	1.0	4.4
N/C(=N\OC(=O)COc1ccc(Br)cc1Cl)c1ccccn1	9.8*	0.1	7.8	4.2*	-1.4	1.3	7.6*
SMILES	hcDAF-12 act	ssDAF12 agonist	hgDAF12 agonist	DAX1 inh-1	DAX1 inh-2	LXRb hcDAF ctr	hcDAF12 conf
COc1ccccc1C(CNC(=O)c1ccc(C)c(S(=O)(=O)N2CCCCC2)c1)N1CCCC1 (stereo unspecified)	1.7	0.4	3.6	0.2	-1.0	.	.
Cc1cc(C(=O)N(C2CCCCC2)C2CCCCC2)no1	-1.2	-1.5	-1.6	-0.6	0.2	.	.
COc1ccc(C(=O)c2c3ccc(OC)cc3[n+]([O-])n2CCCC(N)=O)cc1	2.3	-0.1	-0.7	-0.6	-0.2	.	.
O=C(O)CCc1nc(-c2cccs2)no1	0.5	-0.3	1.2	-0.1	-0.3	.	.
O=C(OCc1ccc(Cl)cc1Cl)c1ccncc1	-0.9	-1.4	-0.1	-0.1	-0.8	.	.
C=CCOc1cccc(C2C(C(=O)c3cc4ccccc4o3)=C(O)C(=O)N2c2cc(C)on2)c1 (stereo unspecified)	1.9	-0.8	1.5	-0.3	1.5	.	.
Cc1ccc(/C=C/C(=O)Nn2cnnc2)cc1	0.1	-1.1	1.4	0.1	1.1	.	.
COc1ccc(NCc2nc3ccccc3n2C)cc1	10.0*	2.4*	12.0*	2.3	5.6*	1.2	11.6*
COc1ccccc1C(=O)OCC(=O)N1CCC(Cc2ccccc2)CC1	1.8	-1.0	2.6	0.9	0.6	.	.
O=C(CN1CCCCCC1)N/N=C/c1ccc2ccccc2c1	8.1*	0.2	4.5	0.8	0.9	0.2	2.4
O=C(NC(=S)Nc1nc2ccccc2s1)c1ccco1	10.9*	2.2*	13.2*	1.9	3.4	0.9	12.1*
Cc1ccc(OCc2cc(C(=O)N(C)CCc3ccccn3)no2)cc1C	7.3*	-0.3	8.7	1.6	0.4	0.4	2.9
Clc1ccccc1-c1ccc(/C=N/Nc2nncc(-c3ccccc3)n2)o1	10.3*	-0.4	-0.1	0.3	-1.9	-0.2	3.0
CC(Sc1nnc(-c2ccccc2F)o1)C(=O)Nc1ccc(N2CCOCC2)cc1 (stereo unspecified)	0.9	-1.3	1.1	1.0	-0.6	.	.
CN(C)C(CNC(=O)CCS(=O)(=O)c1ccccc1)c1ccccc1 (stereo unspecified)	8.9*	0.5	3.9	-0.2	0.4	-0.1	7.1*
CN(C)CCCNc1c2c(nc3ccccc13)CCC2	7.0*	-0.8	1.5	1.0	-0.2	0.0	5.0
NC(=O)c1ccccc1N/C=C/C(=O)c1ccc(Cl)cc1	6.7*	0.6	10.0	2.9	-1.0	1.2	4.7
Brc1ccc(Cn2nnc(-c3ccc(N4CCOCC4)cc3)n2)cc1	-2.4	-2.2	-1.2	0.4	.	.	.
CC(C)c1ccc(/C=N/Nc2ccc(C(=O)O)cc2)cc1	-1.5	-1.8	-9.1	-0.8	-6.1	.	.
c1ccc(CSc2cc3ccccc3[nH]2)cc1	10.1*	0.5	9.3	0.7	1.7	0.5	10.6*
O=C(NC(=S)Nc1nc(-c2ccccc2)cs1)c1cccs1	8.2*	-0.3	2.9	0.0	0.1	-0.2	5.3
COc1ccc(-c2ccc(C(=O)Nc3ccc(NC(C)=O)cc3)c3occc23)c(C)c1	-0.1	-1.1	1.2	-1.1	.	.	.
